The whole screen tested about 1,000 compounds, of which about 200 (20%) were called active. The list is a sample of the results. Potency and affinity values are given separately. A number with no mark means an inactive call. Rule as the data show it: active = inhibition above about 55%; inactive = the rest.

Chain of Dual specificity protein phosphatase 3 (Homo sapiens) (P51452 whole entry, looked up): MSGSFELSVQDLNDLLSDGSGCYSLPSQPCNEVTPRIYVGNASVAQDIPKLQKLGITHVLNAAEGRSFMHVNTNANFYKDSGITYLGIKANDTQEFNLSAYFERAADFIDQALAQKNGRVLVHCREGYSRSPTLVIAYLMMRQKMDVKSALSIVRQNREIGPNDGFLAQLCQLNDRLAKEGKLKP

This test concerns the target Dual specificity protein phosphatase 3 (Homo sapiens) (UniProt P51452). Put plainly: VHR1 phosphatase inhibitors, biochemical (AID 1878). The following applies: recombinant VHR phosphatase, fluorogenic substrate; at 13.3 µM; active compounds read high.
`CCN(CC)CCCNC(=O)c1ccc(CS(=O)(=O)c2ccccc2OC)o1`: the inhibition is -2.3%.

On to `CC(=O)c1ccc(NC(=O)CCn2c(=S)oc3ccccc32)cc1`, for which the inhibition was 40.7%.

Turning to `Cc1ccc(OCCCCN2CCCCC2)c(C)c1`, the inhibition was 5.4%.

As for `CCOc1ccc(C(=O)N2CCC3(CC2)NCCc2[nH]cnc23)cc1`, the inhibition is -8.9%.

As to `Cc1cc(N2CCN(c3ncccn3)CC2)nc2c(C)cccc12`, the inhibition is 3.7%.

Turning to `Cc1ccc(CSc2nnc(-c3ccco3)n2N)cc1`, the inhibition is 3.5%.

As to `COc1ccc(/C=N/N=C2/NC(=O)C(CC(=O)O)S2)cc1OCc1ccc(Cl)cc1Cl` (stereo not drawn), the inhibition is 95.9% (active).

Turning to `O=C(C1CC1)N1N=C(c2cccc(Br)c2)CC1(O)C(F)(F)F` (stereo not drawn), the inhibition was 2.7%.

As to `Cc1ccc(F)c(CNC(=O)C2CCC(=O)N(Cc3ccccn3)C2)c1F` (stereo not drawn), the inhibition is 1.1%.

For the compound `CC1(C)CC(NC(=O)c2cccc(Cl)c2)CC(C)(C)N1`, the inhibition is 2.3%.

On to `CC1CCCN(CCCNS(=O)(=O)c2ccc3c(c2)CCN3C(=O)C2CC2)C1` (stereo not drawn), for which the inhibition is -6.7%.

In the case of `Cc1cc2nc3s/c(=C/c4ccc(-c5ccccc5C(=O)O)o4)c(=O)n3c2cc1C`, the inhibition was 74.7% (active).

As for `O=C(NC(=S)Nc1ccccc1N1CCCC1)c1ccccc1Br`, the inhibition is -1.6%.

For the compound `Cc1nn(CC(=O)NCCCN2CCCCC2)c(=O)c2cc(-c3ccccc3)nn12`, the inhibition is 22.8%.

In the case of `CC1=C(C(=O)OC(C)C)C(c2ccc3c(c2)OCO3)NC(=O)N1` (stereo not drawn), the inhibition was -7.6%.

Turning to `CCC(=O)Nc1c(-c2ccc(Cl)cc2)c(=O)c2ccccc2n1C`, the inhibition is -1.5%.

Regarding `C/C(=N\NC(=O)c1cc(O)cc(O)c1)c1ccc(NC(=O)Cc2ccccc2)cc1`, the inhibition was 96.6% (active).

Regarding `O=C(O)c1ccc(/C=N/NC(=O)c2cc3c(ccc4ccccc43)o2)cc1`, the inhibition was 98.7% (active).

For the compound `O=C(CN1C(=O)S/C(=C\c2ccc(-c3cc(C(=O)O)ccc3Cl)o2)C1=O)Nc1ccc2c(c1)OCO2`, the inhibition is 91.9% (active).

Regarding `COc1ccc(Nc2ccc([N+](=O)[O-])cn2)cc1`, the inhibition was -0.2%.

Turning to `Oc1ccc(C23CC4CC(CC(C4)C2)C3)cc1O`, the inhibition was 5.9%.

As for `Cc1ccccc1C1NC(=O)c2ccccc2O1` (stereo not drawn), the inhibition is -14%.

For `O=C(CSc1ccc([N+](=O)[O-])cn1)Nc1ccc2c(c1)OCO2`, the inhibition is -8.7%.

Turning to `CC1CCCCN1CCCNC(=O)C1CCN(c2nnc(-n3cccc3)s2)CC1` (stereo not drawn), the inhibition is -30.3%.

Turning to `Cc1ccc(NC(=O)C2CCN(S(=O)(=O)c3ccc4c(c3)NC(=O)CO4)CC2)cc1`, the inhibition is -0.8%.

As for `CCOc1ccc(C(=O)N2CCC3(CC2)NCCc2[nH]cnc23)cc1OCC`, the inhibition was -1.8%.

With `COc1cccc(-c2coc3cc4oc(=O)c(CCC(=O)O)c(C)c4cc23)c1`, the inhibition was -0.1%.

For `O=C1CSC(c2cccc([N+](=O)[O-])c2)N1Cc1ccccc1` (stereo not drawn), the inhibition was 3.2%.

Turning to `COc1ccc(N(C(=O)c2snc(C(N)=O)c2N)C(C(=O)NC2CCCC2)c2ccc(F)cc2)c(OC)c1` (stereo not drawn), the inhibition is -0.8%.

`COc1ccc2c(c1)C(=NNC(=O)c1ccccn1)c1cc(OC)ccc1-2`: the inhibition is 99.3% (active).

Consider `OCCC1CN(Cc2ccc(F)cc2)CCN1CCc1ccccc1` (stereo not drawn), for which the inhibition is -5.4%.

With `COc1cc(OC)nc(Oc2cc(C=O)ccc2OC)n1`, the inhibition was 19.7%.

In the case of `COC(=O)c1cc(S(=O)(=O)NCCN2CCN(c3ccccc3F)CC2)c[nH]1`, the inhibition was 17.5%.

Take `COCCN(C(=O)CCC(=O)Nc1nccs1)C(C(=O)NCCC(C)C)c1ccc(OC)cc1` (stereo not drawn): the inhibition was -22%.

As for `Cc1ccc(NC(=O)CN2C(=O)S/C(=C\c3ccc(-c4cccc(C(=O)O)c4C)o3)C2=O)cc1`, the inhibition is 97.5% (active).

Regarding `O=C1CN(c2ccc(F)cc2)C(=S)N1c1ccccc1`, the inhibition is 4.8%.

Regarding `CCOc1ccccc1N(C(=O)c1ccco1)C(C(=O)NC1CCCC1)c1cccs1` (stereo not drawn), the inhibition is 14.1%.

Take `CNS(=O)(=O)c1cn(CC(=O)NCc2ccc(N(C)C)cc2)cc1S(=O)(=O)NC`: the inhibition was 5.7%.

Consider `O=C(/C=C/c1c(Cl)nc2ccccn12)N1CCN(c2ccc(F)cc2)CC1`, for which the inhibition is 26.8%.

Turning to `COc1ccc(CCN(C)CC(O)COc2ccc(C(C)=O)cc2OC)cc1OC` (stereo not drawn), the inhibition is -11.9%.

As to `O=C(NC(=O)c1ccccc1)Nc1ccccc1`, the inhibition was 2.5%.

Turning to `C/C(=N\NC(=O)C(=O)Nc1ccc(C)c(Cl)c1)c1ccncc1`, the inhibition was 91.6% (active).

For `CCNC(=O)c1cc(Br)ccc1Cl`, the inhibition was -8.7%.

`O=C(c1cc(C2CC2)on1)N1CCCC(N2CCN(c3ccc(F)cc3)CC2)C1` (stereo not drawn): the inhibition was 0.4%.

Turning to `CCc1ccccc1S(=O)(=O)c1c(C)cc(C)nc1Cl`, the inhibition was -1.3%.

As for `COc1cc(CCC(=O)NCc2ccc3c(c2)OCO3)cc(OC)c1OC`, the inhibition is 0.3%.

On to `Cc1ccccc1NC(=O)c1cccc(NC(=O)c2ccco2)c1`, for which the inhibition is -9.7%.

For `CCOc1cc(/C=N/NC(=O)c2ccc(-c3csc(Nc4ccc(C)cc4)n3)cc2)ccc1OCC(=O)O`, the inhibition was 75.5% (active).

In the case of `Cn1cnc(S(=O)(=O)N2CCN(c3ccc(F)cc3)CC2)c1`, the inhibition is -8%.

In the case of `CCOC(=O)NN=C1CCC(c2ccccc2)CC1` (stereo not drawn), the inhibition is -4.2%.

With `O=C(CN1CCCCCC1)N/N=C/c1ccc2ccccc2c1`, the inhibition was -6.1%.

Take `COc1ccc(-c2n[nH]c3c2CN(C(=O)c2ccc(OC)c(OC)c2)CC3)cc1`: the inhibition is -2.9%.

With `C/C(=N\N1CCN(c2ccccc2)CC1)c1ccc(O)cc1`, the inhibition was -1.9%.

`CCN(CC)CCCNc1oc(-c2ccccc2[N+](=O)[O-])nc1C#N`: the inhibition is 22.5%.

As for `COC(=O)C1=CN(Cc2ccc(OC)cc2)C=C(C(=O)OC)C1c1ccc(O)c(OC)c1`, the inhibition is 8.4%.

`COc1ccc(OC)c(-c2csc(NC(=O)Cc3ccc(F)cc3)n2)c1`: the inhibition is 0.5%.

As for `Cc1cccc(NC(=O)c2cc3c(=O)n4ccccc4nc3s2)c1`, the inhibition was 93.3% (active).

As for `CCOc1ccc(C(=O)OCC(=O)NCc2ccco2)cc1OCC`, the inhibition is 3.1%.

Usually inhibition stands for the relative decrease from the control value, in per cent.
